About 21,000 targets were measured; listed, in parts, are those with the largest changes and a random draw of the rest.
The targets below were run with Cc1cc(ccc1-c1ccccc1)C(=O)N1CCCN(CC1)C(=O)CCl [compound 10] (assay: probe-labelled cysteine peptide fold change vs DMSO (competition) (log2 fold change); higher = less target engagement (more negative = stronger competition)). Details: 50 µM; THP-1; incubation time: 4 h.
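Also: competitive profiling in live THP-1 cells: cysteine peptides tagged with an iodoacetamide desthiobiotin (IA-DTB) probe, intensity after compound treatment relative to DMSO-treated cells.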

Target	probe-labelled cysteine peptide fold change
HAUS2_Q9NVX0_89_CHTLQSMNNHLEAVLK (UniProt Q9NVX0)	-0.239
GTF3C5_Q9Y5Q8_75_DPYCHPVCANR (UniProt Q9Y5Q8)	0.621
HDAC5_Q9UQL6_982_CFGHLTR (UniProt Q9UQL6)	-0.104
HDAC10_Q969S8_23_LLWDDPECEIERPER (UniProt Q969S8)	-0.208
HK3_P52790_190_CSGVEGQDVVQLLR (UniProt P52790)	-0.106
HELZ_P42694_101_AVLCCMQLK (UniProt P42694)	-1.11
FKBP8_Q14318_274_CLNNLAASQLK (UniProt Q14318)	-0.0462
GPAA1_O43292_266_GGLLCTLQGK (UniProt O43292)	-0.0244
GNB1_P62873_148+149_ELAGHTGYLSCCR (UniProt P62873)	-0.407
GFPT1_Q06210_264_VDSTTCLFPVEEK (UniProt Q06210)	0.203
GSPT1_P15170_464_TAGTICLETFK (UniProt P15170)	0.0941
FLAD1_Q8NFF5_338_LTLDSEEEGPLEECLAYLTAR (UniProt Q8NFF5)	0.177

From the supplement of paper PMC12067093, “Discovery and optimisation of a covalent ligand for TRIM25 and its application to targeted protein ubiquitination” (Chemical Science, 2025)
